Reference: PubChem BioAssay (Tox21)
Records with an inconclusive call do not appear. More than one record can exist for a structure, and the calls need not agree. Activity calls are given as the source filed them. Unless noted, the call rests on the fitted dose curve; in most records, active means well fitted curve in the direction sought with a large enough effect in the repeat runs; inconclusive means weak or mixed curves; inactive means no such curve, though single readings can be large; an effect the other way counts as inactive or inconclusive.

What was measured:
[1] = A CellTox Green Cytotoxicity Assay to monitor cytotoxicity in HEK293 cells - 32 hour (AID 1224881); further: nearly all actives have a fitted effect of over 40% in size; further: potency means the concentration at half of the fitted maximal effect
How it was run: (§1)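 Homogeneous no-lysis format: HEK293 cell suspension mixed with CellTox Green reagent, seeded, incubated 5 h at 37 C/5% CO2, then dosed by pintool with compound in DMSO.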

[2] = A CellTox Green Cytotoxicity Assay to monitor cytotoxicity in HepG2 cells - 0 hour (AID 1224882); further: nearly all actives have a fitted effect of over 35% in size; further: potency means the concentration at half of the fitted maximal effect
How it was run: (§2)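 Fluorescent DNA-binding dye, 600 HepG2 cells/well, 5 h preincubation then compound in DMSO; same plates read at 0–40 h, 37 C.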

[3] = A CellTox Green Cytotoxicity Assay to monitor cytotoxicity in HepG2 cells - 32 hour (AID 1224883); further: nearly all actives have a fitted effect of over 50% in size; further: potency means the concentration at half of the fitted maximal effect
How it was run: as §2

[4] = A CellTox Green Cytotoxicity Assay to monitor cytotoxicity in HEK293 cells - 8 hour (AID 1224884); further: nearly all actives have a fitted effect of over 35% in size; further: potency means the concentration at half of the fitted maximal effect
How it was run: as §1

[5] = qHTS RealTime-Glo MT Cell Viability Assay in HepG2 cells - 16 hour (AID 1224885); further: nearly all actives have a fitted effect of over 50% in size; further: potency means the concentration at half of the fitted maximal effect
How it was run: (§3)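 qHTS, HepG2, 600 cells/well, RealTime-Glo (NanoLuc + prosubstrate) added with cells; 5 h preincubation; DMSO compound addition; 37 C; luminescence at 0/8/16/24/32/40 h.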

[6] = qHTS RealTime-Glo MT Cell Viability Assay in HEK293 cells - 8 hour (AID 1224887); further: nearly all actives have a fitted effect of over 50% in size; further: potency means the concentration at half of the fitted maximal effect
How it was run: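 Measured as luminescence from the same continuously cultured HEK293 wells at successive time points (0, 8, 16, 24, 32, 40 h) after compound addition. Reagent present from seeding; dosing at 5 h; incubation 37 C.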

[7] = qHTS RealTime-Glo MT Cell Viability Assay in HepG2 cells - 0 hour (AID 1224889); further: nearly all actives have a fitted effect of over 50% in size; further: potency means the concentration at half of the fitted maximal effect
How it was run: as §3

[8] = A CellTox Green Cytotoxicity Assay to monitor cytotoxicity in HepG2 cells - 8 hour (AID 1224890); further: nearly all actives have a fitted effect of over 45% in size; further: potency means the concentration at half of the fitted maximal effect
How it was run: as §2

[9] = qHTS assay to identify small molecule antagonists of the estrogen receptor alpha (ER-alpha) signaling pathway using the BG1 cell line in the presence of 0.1 nM 17-beta-estradiol - cell viability counter screen (AID 1259241); further: nearly all actives have a fitted effect of over 40% in size; further: potency means the concentration at half of the fitted maximal effect
How it was run: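 VM7Luc4E2, 4,000 cells/well, phenol red-free medium + 10% charcoal-stripped FBS; 24 hr plating; cpd + 0.1 nM E2 final, 22 hr 37C/5% CO2; CellTiter-Fluor 30 min, fluorescence.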

[10] = qHTS assay to identify small molecule antagonists of the androgen receptor (AR) signaling pathway using the MDA cell line in the presence of 0.5 nM R1881 - cell viability counter screen (AID 1259242); further: nearly all actives have a fitted effect of over 45% in size; further: potency means the concentration at half of the fitted maximal effect
How it was run: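 Human breast carcinoma MDA-kb2 cells, cultured without CO2, receive compounds alongside 0.5 nM (final) R1881 agonist. After 16 hr at 37C, viability is taken as live-cell protease signal.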

[11] = qHTS assay to identify small molecule phospholipidosis (PLD) inducers (AID 1259344; active means well fitted curve in the direction sought with a large enough effect; an effect the other way counts as inactive or inconclusive)
How it was run: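 Image-based: LipidTOX Red pit count/intensity per well and per cell; HepG2, 24 h compound at 37 C, PFA fixation, Hoechst counterstain.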

[12] = qHTS assay to identify small molecule HDAC inhibitors (AID 1259364); further: potency means the concentration at half of the fitted maximal effect;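 further: wild-type HCT-116 cells with endogenous class I/II HDAC activity; nearly all actives have a fitted effect of over 45% in size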
How it was run: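 After a 2 hr compound incubation (37C, 5% CO2), HCT-116 cells seeded at 1,500/well the day before received HDAC-Glo reagent; signal read as luminescence after 30 min at room temperature.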

[13] = qHTS assay to identify small molecule HDAC inhibitors - cell viability counter screen (AID 1259365); further: nearly all actives have a fitted effect of over 50% in size; further: potency means the concentration at half of the fitted maximal effect
How it was run: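 Luminescence from CellTiter-Glo, developed 30min at room temperature, reports viability of wild-type HCT-116 cells treated 2hr with compounds at 37 C and 5% CO2 after overnight plating.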

[14] = qHTS assay to identify small molecule antagonists of the sonic hedgehog signaling (Shh) pathway - cell viability counter screen (AID 1259367); further: nearly all actives have a fitted effect of over 55% in size; further: potency means the concentration at half of the fitted maximal effect
How it was run: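 Tox21 library chemicals were tested on a Gli1-Luc NIH/3T3 clone (2,000 cells/well) stimulated by conditioned medium; viability was quantified as fluorescence from CellTiter-Fluor reagent added at 23 hr.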

[15] = qHTS assay to identify small molecule agonists of the sonic hedgehog signaling (Shh) pathway (AID 1259368; calls by dose curve;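 further: NIH/3T3-derived 3T3Gli1-Luc cells carrying a stable Gli1-driven firefly luciferase reporter; series mostly up to about 92 µM; nearly all actives have a fitted effect of over 15% in size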)
How it was run: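 Stable NIH/3T3 Gli1-Luc reporter clone; 24 hr cpd exposure after a 4 hr settling period; luminescence endpoint.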

[16] = A CellTox Green Cytotoxicity Assay to monitor cytotoxicity in HEK293 cells - 16 hour (AID 1224888); further: nearly all actives have a fitted effect of over 35% in size; further: potency means the concentration at half of the fitted maximal effect
How it was run: as §1

[17] = biological target: Estrogen receptor (Homo sapiens) (UniProt P03372); assay: qHTS assay to identify small molecule antagonists of the estrogen receptor alpha (ER-alpha) signaling pathway using the BG1 cell line in the presence of 0.1 nM 17-beta-estradiol (AID 1259244); further: nearly all actives have a fitted effect of over 50% in size; further: potency means the concentration at half of the fitted maximal effect
How it was run: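 Seeding of stripped-serum-adapted VM7Luc4E2 cells, 24 h attachment, compound transfer, then 0.1 nM final 17beta-estradiol; after 22 h incubation, ONE-Glo reagent and luminescence reading.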

[18] = qHTS assay to identify small molecule agonists of the sonic hedgehog signaling (Shh) pathway - cell viability counter screen (AID 1259366); further: nearly all actives have a fitted effect of over 50% in size; further: potency means the concentration at half of the fitted maximal effect
How it was run: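 Cytotoxicity counter screen run in the same wells as the Shh reporter assay. NIH/3T3 cells carrying a Gli1 response element–driven luciferase were treated with DMSO-dissolved compounds for 24hr, and live-cell protease activity was measured with CellTiter-Fluor.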

[19] = biological target: Androgen receptor (Homo sapiens) (UniProt P10275); assay: qHTS assay to identify small molecule antagonists of the androgen receptor (AR) signaling pathway using the MDA cell line in the presence of 0.5 nM R1881 (AID 1259243)
How it was run: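 Cells: MDA-kb2 (MMTV-luc). Stimulus: 0.5 nM R1881. Time: 16 hr, 37C, no CO2. Detection: ONE-Glo luminescence after 30 min at RT.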

[20] = qHTS RealTime-Glo MT Cell Viability Assay in HEK293 cells - 24 hour (AID 1224886); further: nearly all actives have a fitted effect of over 50% in size; further: potency means the concentration at half of the fitted maximal effect
How it was run: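 Assay medium contained NanoLuc luciferase plus cell-permeant prosubstrate, added with HEK293 cells at 600 cells/well. After 5 h at 37 C/5% CO2 compounds were added; plates stayed at 37 C for 40 h with serial luminescence reads.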

Measured: Potency

Chain of Estrogen receptor (Homo sapiens) (P03372 whole entry, looked up): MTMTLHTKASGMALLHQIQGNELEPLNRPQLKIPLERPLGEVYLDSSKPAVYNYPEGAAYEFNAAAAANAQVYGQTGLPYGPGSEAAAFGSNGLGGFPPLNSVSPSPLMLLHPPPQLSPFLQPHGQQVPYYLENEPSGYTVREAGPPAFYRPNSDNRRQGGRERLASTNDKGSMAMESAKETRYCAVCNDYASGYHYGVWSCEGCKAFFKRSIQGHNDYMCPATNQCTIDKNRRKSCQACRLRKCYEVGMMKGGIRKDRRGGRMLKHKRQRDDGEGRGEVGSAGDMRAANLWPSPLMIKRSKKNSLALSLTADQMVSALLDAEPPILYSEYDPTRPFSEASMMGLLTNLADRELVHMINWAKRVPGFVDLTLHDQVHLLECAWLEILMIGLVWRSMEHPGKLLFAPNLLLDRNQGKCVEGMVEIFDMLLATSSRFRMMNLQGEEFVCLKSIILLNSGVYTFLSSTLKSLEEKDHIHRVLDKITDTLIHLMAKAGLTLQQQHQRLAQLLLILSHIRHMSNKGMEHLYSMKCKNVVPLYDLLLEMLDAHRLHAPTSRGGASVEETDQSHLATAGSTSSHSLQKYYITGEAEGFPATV
Chain of Androgen receptor (Homo sapiens) (P10275 whole entry, looked up): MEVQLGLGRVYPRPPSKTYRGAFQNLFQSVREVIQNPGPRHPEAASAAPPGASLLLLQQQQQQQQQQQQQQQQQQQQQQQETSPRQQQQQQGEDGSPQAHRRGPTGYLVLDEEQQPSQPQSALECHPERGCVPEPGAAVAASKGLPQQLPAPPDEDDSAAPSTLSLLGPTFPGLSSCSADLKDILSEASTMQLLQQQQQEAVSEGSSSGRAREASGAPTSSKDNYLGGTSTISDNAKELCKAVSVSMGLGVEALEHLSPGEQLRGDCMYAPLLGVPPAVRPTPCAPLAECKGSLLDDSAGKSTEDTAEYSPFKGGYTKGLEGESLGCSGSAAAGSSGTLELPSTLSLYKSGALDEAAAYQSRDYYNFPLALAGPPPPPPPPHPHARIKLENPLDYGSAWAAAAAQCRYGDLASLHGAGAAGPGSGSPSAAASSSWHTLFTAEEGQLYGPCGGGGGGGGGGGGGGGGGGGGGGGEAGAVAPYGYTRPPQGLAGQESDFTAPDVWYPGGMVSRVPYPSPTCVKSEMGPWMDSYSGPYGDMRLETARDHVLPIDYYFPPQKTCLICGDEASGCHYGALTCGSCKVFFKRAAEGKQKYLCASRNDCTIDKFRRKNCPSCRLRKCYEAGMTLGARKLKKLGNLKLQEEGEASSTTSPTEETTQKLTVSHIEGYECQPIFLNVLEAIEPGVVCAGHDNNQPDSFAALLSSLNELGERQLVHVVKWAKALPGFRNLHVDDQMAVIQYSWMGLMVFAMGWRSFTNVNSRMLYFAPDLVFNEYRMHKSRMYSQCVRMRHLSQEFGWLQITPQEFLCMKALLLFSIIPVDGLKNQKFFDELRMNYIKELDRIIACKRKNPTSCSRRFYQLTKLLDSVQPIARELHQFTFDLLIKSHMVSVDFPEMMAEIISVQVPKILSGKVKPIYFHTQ

CCOC(=O)/C=C(C)/C=C/C=C(C)/C=C/c1c(C)cc(OC)c(C)c1C
not listed: [16] | [17] | [18] | [19] | [20]
inactive: all other assays above

Oc1c(Cl)cc(Cl)c2cccnc12
active: [1] 5.35 µM | [3] 9.52 µM | [17] 18.8 µM | [18] 4.22 µM
not listed: [10] | [14] | [19] | [20]
inactive: all other assays above

C=CC(=O)OCCn1c(=O)n(CCOC(=O)C=C)c(=O)n(CCOC(=O)C=C)c1=O
active: [1] 34.7 µM | [3] 43.6 µM | [5] 15.5 µM | [9] 48.6 µM | [14] 21.7 µM
inactive: [2] | [4] | [6] | [16] | [7] | [8] | [15]

OCCCCCCCCCCCCBr
not listed: [10] | [11] | [16] | [17] | [19] | [20]
inactive: all other assays above

CSc1ccc(C(=O)c2[nH]c(=O)[nH]c2C)cc1
not listed: [17] | [18] | [19] | [20]
inactive: all other assays above

CC(C)CCCCCCCCCCCCCCC(=O)O
not listed: [11] | [17] | [19] | [20]
inactive: all other assays above

CCCCCOc1ccccc1/C(=C\SC)n1ccnc1
active: [19] 21.1 µM
not listed: [6] | [10] | [11] | [17] | [20]
inactive: all other assays above

COC(=O)C1=C(C)NC(C)=C(C(=O)OCC(C)C)C1c1ccccc1[N+](=O)[O-] (stereo not given)
active: [5] 43.6 µM | [6] 21.9 µM | [7] 21.9 µM | [18] 30.6 µM | [14] 61.1 µM
49 µM (active) and inactive: [1]
not listed: [15] | [17] | [19] | [20]
inactive: all other assays above

Cc1onc(-c2ccccc2Cl)c1C(=O)N[C@@H]1C(=O)N2[C@@H]1SC(C)(C)[C@@H]2C(=O)O
not listed: [10] | [12] | [16] | [19]
inactive: all other assays above

CC1=C(/C=C/C(C)=C/C=C/C(C)=C/C=O)C(C)(C)CCC1
inactive: [2] | [7] | [12]
active: [1] 38.7 µM | [3] 48.7 µM | [4] 48.7 µM | [5] 48.7 µM | [20] 17.3 µM | [16] 43.4 µM | [10] 60.8 µM | [18] 30.5 µM | [14] 60.8 µM

CCC1OCC(COc2ccc(Oc3ccccc3)cc2)O1 (stereo not given)
active: [12] 17.2 µM | [14] 61.1 µM
not listed: [6] | [11] | [17] | [18] | [19] | [20]
inactive: all other assays above

CCN(CC)CCNC(=O)c1c(C)[nH]c(/C=C2\C(=O)Nc3ccc(F)cc32)c1C
active: [1] 23.9 µM | [2] 21.3 µM | [3] 10.7 µM | [4] 23.9 µM | [5] 21.3 µM | [20] 9.52 µM | [6] 21.3 µM | [8] 19 µM | [10] 29.8 µM | [18] 5.96 µM | [14] 13.3 µM
inactive: [7] | [12] | [13]

CCCCCCCCn1sc(Cl)c(Cl)c1=O
inactive: [2] | [9] | [12] | [13] | [15]
active: [1] 1.23 µM | [3] 12.3 µM | [4] 2.45 µM | [5] 4.9 µM | [6] 3.47 µM | [8] 17.4 µM | [10] 15.4 µM

CNC(=O)c1ccccc1
not listed: [10] | [11] | [17] | [19] | [20]
inactive: all other assays above

CCCCC(CC)CN=C(N)NC(N)=NCCCCCCN=C(N)NC(N)=NCC(CC)CCCC (stereo not given)
inactive: [2] | [11] | [12] | [15]
active: [1] 9.52 µM | [3] 8.49 µM | [4] 13.4 µM | [5] 10.7 µM | [20] 5.35 µM | [6] 8.49 µM | [8] 10.7 µM | [9] 29.8 µM | [19] 11.9 µM | [17] 21.1 µM | [13] 29.8 µM | [18] 23.7 µM | [14] 21.1 µM
